PTAP TSG101 blk – qHTS Assay for Iinhibitors of HIV-1 Budding by Blocking the Interaction of PTAP/TSG101; Tumor susceptibility gene 101 protein (Homo sapiens), Q99816; AID 493005, 2010; Potency, µM (series often up to 115 µM), for inactives: at the top dose activity change, negative = inhibition, hits mostly inhibitors; 340,000 tested, under 10 active; Fluorescence polarization, FITC-PTAP peptide / Tsg101 binding; active means well fitted inhibition curve with a large enough effect in the main read-out, with a control signal flat, not every such curve was filed as active; inconclusive means small, poorly fitted or top-dose-only effect, or effect the other way, or a change in a side signal; inactive means no such curve, though single readings can be large or run the other way; further: % of control where 0% means no effect
Target sequence (Q99816 whole entry, looked up): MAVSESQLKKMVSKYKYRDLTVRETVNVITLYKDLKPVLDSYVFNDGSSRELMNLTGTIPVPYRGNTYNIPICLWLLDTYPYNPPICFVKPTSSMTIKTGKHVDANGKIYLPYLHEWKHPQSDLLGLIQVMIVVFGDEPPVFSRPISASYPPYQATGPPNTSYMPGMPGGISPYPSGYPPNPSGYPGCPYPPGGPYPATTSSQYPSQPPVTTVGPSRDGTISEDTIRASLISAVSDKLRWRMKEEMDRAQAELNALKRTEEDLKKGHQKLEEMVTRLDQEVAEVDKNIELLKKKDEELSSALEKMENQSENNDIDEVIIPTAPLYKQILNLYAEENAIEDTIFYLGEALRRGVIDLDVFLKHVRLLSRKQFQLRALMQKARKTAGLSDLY
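Steps: Tsg101 binding domain dispensed (10 uM final), compounds pinned in DMSO, FITC-labeled PTAP-motif peptide added (50 nM final); after 20 min binding at room temperature, polarization measured.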
SW480 rerep – A quantitative high throughput screen for small molecules that induce DNA re-replication in SW480 colon adenocarcinoma cells | SW480 DNA re-replication, Hoechst DNA content imaging, 48 h | Potency, µM (doses to about 46.1 µM), inactives show at the top dose re-replication activation, actives largely listed as activators | 340,000 tested, 1.8% active; further: % of control where 0% means no effect; nearly all actives have a fitted effect of over 55% in size
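First, 250 cells per well were seeded. Next, compound or vehicle (23 nL) was pinned in, plates sat 48 hr at 37 C. Finally Hoechst was added for 40 min before fluorescence scanning.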
KB-V1 cytotox – qHTS assay for MDR1-selective chemotherapeutics: Primary screen using the drug-selected MDR subline cells KB-V1; KB-V1 MDR cells viability, CellTiter-Glo, 72 h; Potency, µM (top dose mostly 46.1 µM), usual class: cytotoxic; 400,000 tested, 3.4% active; AID 1347076, 2019; further: on the % scale 0 is the no-effect control and ±100 the full control effect; nearly all actives have a fitted effect of over 60% in size
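Drug-selected KB-V1 cells, grown in DMEM lacking phenol red with 10% FBS, receive compound titrations; after three days at 37 degrees C, surviving cell ATP is quantified by CellTiter-Glo luminescence and responses normalized and curve-fitted.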
RGS4 inhibitor – Inhibitors of Regulator of G Protein Signaling (RGS) 4: qHTS. Regulator of G-protein signaling 4 (Homo sapiens), P49798. Transcreener GDP fluorescence polarization, RGS4-accelerated GTP hydrolysis. Potency, µM (highest dose often 114 µM), inactives show top-dose activity change, negative = inhibition, hits mostly inhibitors. 390,000 tested, 0.039% active. AID 504845, 2011; further: on the % scale 0 is the no-effect control and ±100 the full control effect; nearly all actives have a fitted effect of over 75% in size
Target sequence (P49798 whole entry, looked up): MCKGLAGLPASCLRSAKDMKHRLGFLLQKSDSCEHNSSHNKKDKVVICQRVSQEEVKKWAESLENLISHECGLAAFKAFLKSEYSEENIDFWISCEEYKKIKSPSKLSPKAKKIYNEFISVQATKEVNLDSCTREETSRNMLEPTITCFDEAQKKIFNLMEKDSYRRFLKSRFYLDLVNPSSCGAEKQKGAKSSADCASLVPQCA
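MLSMR compounds (23 nl, pin-transferred) preincubated 10 min at room temperature with a 500nM (2x) first reagent, then RGS4 at 900nM (2x) plus Transcreener GDP mix added; fluorescence polarization (620/688 nm) read before and after 90 min at 30 °C.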
KB-3-1 cytotox – qHTS assay for MDR1-selective chemotherapeutics: Primary screen using the parental adenocarcinoma cell KB-3-1; KB-3-1 viability, CellTiter-Glo ATP luminescence, 72 h; Potency, µM (top dose mostly 46.1 µM), usual class: cytotoxic; 400,000 tested, 1.4% active; AID 1347075, 2019; further: on the % scale 0 is the no-effect control and ±100 the full control effect; nearly all actives have a fitted effect of over 60% in size
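Using CellTiter-Glo luminescence, growth of non-resistant KB-3-1 adenocarcinoma cells is assessed 72 h after pin-tool compound addition at 37 °C. Normalized responses across the concentration series yield fitted curves.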
MCF10A rerep – A quantitative high throughput screen for small molecules that induce DNA re-replication in MCF 10a normal breast cells; AID 624296, 2012; 350,000 tested, 2.9% active; MCF 10A DNA re-replication, Hoechst nuclear intensity, 48 h; Potency, µM (titrated, usually from 46.1 µM), inactives show at the top dose activity, positive = re-replication, hits mostly activators; further: % of control where 0% means no effect; nearly all actives have a fitted effect of over 50% in size
Starred values were filed as active, the others as inactive; i = inactive; ? = inconclusive; . = not tested or not shown; [ ] = remark or other dose. An excerpt weighted towards active compounds, which were near 6.6% of everything screened. Unless noted, the call rests on the fitted dose curve; in most records, active means well fitted curve in the direction sought with a large enough effect; inconclusive means small, poorly fitted or top-dose-only effect, or another doubt; inactive means no such curve, though single readings can be large; an effect the other way counts as inactive or inconclusive. Potency means the concentration at half of the fitted maximal effect.

SMILES	PTAP TSG101 blk	SW480 rerep	KB-V1 cytotox	RGS4 inhibitor	KB-3-1 cytotox	MCF10A rerep
O=C(Nc1ccc(Cl)cc1)/C(=C/c1cccc(O)c1)c1nc2ccccc2s1	-3.6%	20.6µM*	?	0.6%	2.91µM*	4.11µM*
COc1ccc(CN2CCN(c3ccc(F)cc3)CC2)c(OC)c1OC	-0.5%	?	8.2µM*	3.8%	?	-5.2%
COC(=O)c1ccccc1-c1ccc(C(c2c(C)[nH][nH]c2=O)c2c(C)[nH][nH]c2=O)o1	-3.3%	25.5%	?	-24.3%	?	14.1µM*
Cc1ccc2c(c1)C(=O)C(=O)N2CC(=O)Nc1ccccc1NC(=O)c1ccccn1	1.8%	18.4µM*	i	-1.8%	?	13µM*
COc1ccc(C2Nc3ccccc3C(=O)N2c2ccc(Cl)cc2)cc1COc1ccc(NC(C)=O)cc1 (configuration not stated)	.	.	i	-36.1%	?	.
CCOC(=O)c1c(S(=O)(=O)N2CCCC(C(=O)NCc3ccccc3OC)C2)c(C)n(C)c1C (configuration not stated)	.	.	i	10.2%	i	.
C=C1CC2(OC1=O)c1ccccc1CCc1ccccc12	-5.4%	4.11µM*	i	?	?	2.91µM*
COc1ccc(N2CCN(C(CNS(=O)(=O)c3c(C)cc(C)cc3C)c3ccco3)CC2)cc1 (configuration not stated)	.	.	.	10.9%	.	.
Cn1c(=O)n(CC(=O)OCc2ccccc2)c(=O)c2c1nc1n2CCCN1C1CCCCC1	-1.5%	4.3%	?	20.6%	i	9.2µM*
O=C(NCc1ccccc1Br)c1ccc(-n2cnc3cccnc32)cc1	.	.	i	-29.7%	i	.
Cc1csc2sc(-c3ccnc(SCC(=O)NCc4ccccc4)n3)c(C)c12	0.6%	18.4µM*	5.8µM*	-12.7%	?	?
CCc1ccccc1NC(=O)Nc1cc(C(=O)NCc2cccc(F)c2)ccc1N1CCCC1	.	.	i	8.6%	i	.
COCCCn1c(=NC(C)=O)c(C#N)cc2c(=O)n3cccc(C)c3nc21	-1.6%	5.8µM*	i	-2.4%	i	18.4µM*
CCOC(=O)C1CCN(C(=O)c2ccc(Cl)c(S(=O)(=O)N3CCCC3)c2)CC1	-0.1%	0.6%	?	-12.7%	i	11.0%
COc1ccc2cc(C(=O)/C=C/c3cc(OC)c(O)c(OC)c3)ccc2c1	-0.3%	?	i	-27.1%	?	9.2µM*
CC1(C)OC(=O)C2(Cc3ccccc3N3CCCC32)C(=O)O1 (configuration not stated)	.	.	.	-13.0%	.	.
CC1=Nc2ccc(C)cc2/C1=C/c1c(N)n2nc(CC(=O)N3CCOCC3)sc2nc1=O	0.1%	1.0%	i	-2.2%	i	-9.7%
COc1ccc(CNC(=O)CCC(=O)N2CCSc3ccccc32)cc1	.	.	.	-7.2%	.	.
Cc1ccc2c(c1)N(C(=O)c1ccco1)C(C)(C)c1ssc(=S)c1-2	-7.6%	-4.1%	9.2µM*	6.8%	i	-5.7%
O=C(CNc1ccccc1F)Nc1cc(S(=O)(=O)N2CCCCC2)ccc1Cl	-2.0%	-27.9%	i	-5.3%	i	-3.7%
CC(C)CCSc1nc(N2CCOCC2)c2c(c1C#N)CC(C)(C)OC2	-6.9%	21.6%	8.2µM*	-1.8%	i	?
O=[N+]([O-])c1ccc(C2CCCC/C2=N\OCc2cccc(F)c2)c([N+](=O)[O-])c1 (configuration not stated)	-1.3%	0.6%	10.3µM*	4.2%	i	20.9%
CCOc1ccc(N(C(=O)/C=C/C(=O)Nc2cc(C)on2)C(C(=O)NC2CCCC2)c2ccccc2C)cc1 (configuration not stated)	0.0%	-3.6%	?	9.1%	9.2µM*	-0.6%
CC1=Nc2ccc(C)cc2/C1=C/c1c(N)n2c(S(=O)(=O)C(C)C)nsc2nc1=O	-2.1%	13.0%	i	?	i	?
Fc1ccc(Nc2nc(SCc3cccc(F)c3)nc3ccccc23)cc1	.	.	.	-14.4%	.	.
SMILES	PTAP TSG101 blk	SW480 rerep	KB-V1 cytotox	RGS4 inhibitor	KB-3-1 cytotox	MCF10A rerep
CCN(CC)C(=O)Cn1c(=O)n(-c2ccc(Cl)c(Cl)c2)c(=O)c2c(C)c(C(=O)N(CC)CC)sc21	.	.	i	12.0%	i	.
Cc1cc(C)cc(Nc2c3c(nc4ncnn24)CCC3)c1	-3.7%	?	2.06µM*	-26.4%	i	?
Cc1cccc(NC(=O)C2(c3cccs3)CCOCC2)c1	0.3%	0.4%	i	23.6%	i	-4.8%
C=C1C(=O)[C@]23C[C@H]1CC[C@H]2[C@]1(C)[C@@H](OC(C)=O)CC[C@@](C)(C(=O)OC)[C@H]1C[C@@H]3OC(C)=O	.	.	i	.	?	.
COc1cccc(N2CCN(CC(=O)Nc3ccc(S(=O)(=O)N4CCCCCC4)cc3)CC2)c1	-0.3%	3.5%	20.6µM*	27.5%	i	12.3%
CC1(C)CC(=O)C2=C(C1)NC(Nc1nc3ccccc3o1)=NC2c1ccccc1 (configuration not stated)	.	.	i	-10.6%	i	.
CCCN(CCC)S(=O)(=O)c1ccc(N2CCCC2=O)c([N+](=O)[O-])c1	-4.2%	-5.3%	20.6µM*	-10.2%	i	1.0%
COC(=O)[C@]12CCCCC=C1N(CCc1ccc(OC)c(OC)c1)C(=O)[C@H](CC(=O)NCCc1ccccc1OC)C2	.	.	16.4µM*	.	i	.
Cc1cccc(NC(c2cccc(Cl)c2)c2ccc3cccnc3c2O)n1 (configuration not stated)	.	.	.	-7.9%	.	.
CCc1ccc(Nc2n[n+](-c3ccccc3)c(-c3c(Cl)cccc3Cl)s2)cc1	1.6%	?	?	-47.9%	23.1µM*	?
COC(=O)[C@@]12C[C@@H](CC(=O)NCc3cccc(C(F)(F)F)c3)C(=O)N(CCc3ccc(OC)c(OC)c3)C1=CCC(C)(C)C2	.	.	16.4µM*	.	?	.
CN(C)S(=O)(=O)c1cccc(N=c2scc(-c3ccc4c(c3)NC(=O)CO4)n2CC2CCCO2)c1 (configuration not stated)	-6.8%	1.6%	16.4µM*	-2.6%	?	9.0%
CC(C)Cn1cnc2c(SCc3ccccc3)nc(N)nc21	-2.3%	-0.9%	i	15.8%	i	12.7%
